From PubChem BioAssay
FUS yeast rescue: FUS proteinopathy suppression in yeast. S. cerevisiae FUS-expressing, growth rescue, OD600, 24 h. Potency, µM (highest dose often 76.6 µM), hits mostly activators. 390,000 compounds, 0.24% hits. AID 1347120;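 further: plate controls were DMSO vehicle for no effect and reference control for full effect; nearly all actives have a fitted effect of over 55% in size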
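Read-out: OD at 600 nm after 24hr at 30C, reporting rescue of FUS-induced yeast toxicity. Cells at OD 0.005 in galactose (2%) minimal medium; compounds tested in a dilution series; CP55940 titration from 92uM final as control.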
aSyn rescue: alpha-synuclein toxicity inhibition in yeast. Yeast expressing alpha-synuclein, growth rescue, BacTiter-Glo, 24 h. Potency, µM (series often up to 46.1 µM), for inactives: top-dose growth rescue (activation), hits mostly activators. 370,000 compounds, 0.14% hits. AID 652106; further: % of control where 0% means no effect; nearly all actives have a fitted effect of over 65% in size
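Galactose-induced alpha-syn yeast (OD600=0.02, raffinose-pregrown) + pinned cpd, 24 hr, 30 deg C; growth by BacTiter-Glo luminescence. Growth restoration scores as activation.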
TDP43 rescue: inhibitors of TDP-43 toxicity in yeast | TDP-43 expressing yeast growth rescue, BacTiter-Glo, 24 h | Potency, µM (titrated, usually from 46.1 µM), without a hit: at the highest dose growth rescue (activation), hits mostly activators | 410,000 compounds, 1.8% hits | AID 652104; further: % of control where 0% means no effect; nearly all actives have a fitted effect of over 50% in size
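Galactose-induced TDP-43 yeast, OD600=0.02, compound pinned; 24 hr, 30 deg C; BacTiter-Glo luminescence for growth. Inhibitors of TDP-43 toxicity read as activators.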
Abeta yeast res: compounds reversing amyloid beta toxicity in yeast | yeast expressing A-beta42, growth rescue, OD600, 48 h; response scale: 0% DMSO, 100% iron-clioquinol control | Potency, µM (doses to about 46.1 µM), usual class: activators | 410,000 compounds, 0.063% hits | AID 1347071; further: nearly all actives have a fitted effect of over 55% in size
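Growth rescue measured by 600 nm absorbance after 48 h yeast culture at 30 C with compound. Values normalized between DMSO and an equimolar ferric chloride plus clioquinol control.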
Numbers without * were called inactive; [ ] = remark or other dose. An excerpt weighted towards active compounds, which were near 2.1% of everything screened. The call rests on the fitted dose curve; in most records, active means well fitted curve in the direction sought with a large enough effect; inconclusive means small, poorly fitted or top-dose-only effect, or another doubt; inactive means no such curve, though single readings can be large; an effect the other way counts as inactive or inconclusive. Potency means the concentration at half of the fitted maximal effect.

Results for Cc1nc(NC(=O)C(C)(C)C)sc1-c1csc(N)n1 ?
FUS yeast rescue: inactive; aSyn rescue: -1.5%; TDP43 rescue: 13.5%; Abeta yeast res: inactive

How did O=C1C2C(CC3c4ccccc4CCN32)CN1c1ccccc1 (configuration not stated) do in these assays?
FUS yeast rescue: inactive

How did Cc1cc(=O)n(CC=C(Cl)Cl)c2ccccc12 do in these assays?
FUS yeast rescue: inconclusive; aSyn rescue: 8.4%; TDP43 rescue: 12.6µM*; Abeta yeast res: inactive

What do the screens show for `CC(=O)c1sc2nc(C)c3c(c2c1N)CCCC3`?
FUS yeast rescue: inactive; aSyn rescue: 17.8µM*; TDP43 rescue: 12.6µM*; Abeta yeast res: inactive

How did COc1cc2c(C(=O)N3CCN(c4cccc(C(F)(F)F)c4)CC3)cn(CC(C)C)c(=O)c2cc1OC do in these assays?
FUS yeast rescue: 22.4µM*; TDP43 rescue: inconclusive; Abeta yeast res: inactive

Results for COc1ccc(NC(=O)C2(C)CCN2C(=O)c2ccccc2CCc2ccccc2)cc1OC (configuration not stated) ?
FUS yeast rescue: inconclusive; aSyn rescue: 11.8%; TDP43 rescue: 17.8µM*; Abeta yeast res: inactive

How did CCOC(=O)c1c[nH]c(=S)n1C do in these assays?
FUS yeast rescue: inactive; aSyn rescue: -4.1%; TDP43 rescue: 4.2%; Abeta yeast res: inactive

How did COc1ccc(-c2noc(N3CCC(C(=O)N(C)c4ccccc4C)CC3)n2)cc1 do in these assays?
FUS yeast rescue: inconclusive; aSyn rescue: 5.2%; TDP43 rescue: inconclusive; Abeta yeast res: inactive

What do the screens show for `Fc1ccc(N2CCN(c3ncnc4c3nc3n4CCCCC3)CC2)cc1`?
FUS yeast rescue: inactive; TDP43 rescue: 12.8%; Abeta yeast res: inactive

What do the screens show for `CCCCCCSc1nsc(NC(C)=O)n1`?
FUS yeast rescue: inactive; aSyn rescue: 2.3%; TDP43 rescue: inconclusive; Abeta yeast res: inactive

How did CCOc1ccc2nc(NC(=O)c3ccccn3)sc2c1 do in these assays?
FUS yeast rescue: inactive; aSyn rescue: -2.8%; TDP43 rescue: 4.8%; Abeta yeast res: inactive

Results for Fc1ccc([C@@H]2Nc3ccccc3[C@@H]3C=CC[C@@H]32)cc1 ?
FUS yeast rescue: inactive; TDP43 rescue: 10.6%[9.22 µM]; Abeta yeast res: 12.6µM*

What do the screens show for `Cc1c(Cl)ccc2sc(N3CCN(C(=O)C4CC4)CC3)nc12`?
FUS yeast rescue: inconclusive; TDP43 rescue: 31.6µM*; Abeta yeast res: inactive

What do the screens show for `O=C(COC(=O)c1cc([N+](=O)[O-])ccc1N1CCOCC1)c1ccccc1`?
FUS yeast rescue: inactive; aSyn rescue: 5.2%; TDP43 rescue: 20µM*; Abeta yeast res: inactive

What do the screens show for `Nc1nnc(SCC(=O)NC23CC4CC(CC(C4)C2)C3)s1`?
FUS yeast rescue: inactive; TDP43 rescue: 9.4%; Abeta yeast res: inactive

Results for O=S(=O)(NCC(c1ccco1)N1CCc2ccccc21)c1ccccc1 (configuration not stated) ?
FUS yeast rescue: inactive; aSyn rescue: 9.7%; TDP43 rescue: 22.4µM*; Abeta yeast res: inactive

Results for O=C(CSc1nc(=O)n2ccccc2n1)N1CCC(Cc2ccccc2)CC1 ?
FUS yeast rescue: inactive; aSyn rescue: 4.0%; TDP43 rescue: 20µM*; Abeta yeast res: inactive

Results for CCCn1c2ccccc2c2cnn(CC(=O)NCCCOC)c(=O)c21 ?
FUS yeast rescue: inactive; aSyn rescue: 8.9%; TDP43 rescue: 6.0%; Abeta yeast res: inactive

What do the screens show for `CCN(CC)CCCNC(=O)CC1Oc2ccc(C)cc2NC1=O` (configuration not stated)?
FUS yeast rescue: inactive; aSyn rescue: -3.8%; TDP43 rescue: -11.8%; Abeta yeast res: inactive

How did O=C(Nc1nc2ccccc2s1)C1CCCN1S(=O)(=O)c1ccc(Cl)cc1 (configuration not stated) do in these assays?
FUS yeast rescue: inconclusive; aSyn rescue: 19.4%; TDP43 rescue: 17.8µM*; Abeta yeast res: inactive

How did CC(=O)/C(=C\N(C)C)Sc1ccc(Cl)cc1 do in these assays?
FUS yeast rescue: inactive; aSyn rescue: inconclusive; TDP43 rescue: 22.4µM*; Abeta yeast res: inconclusive

Results for Cc1cc(=O)oc2cc(NC(=O)CCC(=O)O)ccc12 ?
FUS yeast rescue: inactive; aSyn rescue: 4.3%; TDP43 rescue: -13.3%; Abeta yeast res: inactive

What do the screens show for `CCOC(=O)c1sc(Nc2ccc(Br)cc2)nc1C`?
FUS yeast rescue: inactive; aSyn rescue: 0.5%; TDP43 rescue: 15.8µM*; Abeta yeast res: inactive

How did O=C(Nc1ccc(F)c(Cl)c1)c1cc(C2CCCCN2C(=O)C2CC2)on1 (configuration not stated) do in these assays?
FUS yeast rescue: inactive; aSyn rescue: -4.1%; TDP43 rescue: 10.4%; Abeta yeast res: inactive

How did CC(=O)/C(=C\N(C)C)Sc1ccc(C)cc1 do in these assays?
FUS yeast rescue: inactive; aSyn rescue: 23.9%; TDP43 rescue: 29.2%; Abeta yeast res: inactive

What do the screens show for `COc1ccc(C(=O)NCCS(=O)(=O)N2CCC3(CC2)OCCO3)cc1`?
aSyn rescue: -5.6%; TDP43 rescue: 5.9%; Abeta yeast res: inactive

Results for COc1ccc(N2COC3c4cccc5cccc(c45)C32)cc1 (configuration not stated) ?
FUS yeast rescue: inactive; aSyn rescue: -5.9%; TDP43 rescue: 11.2µM*; Abeta yeast res: inactive

Results for N/C(=N\OC(=O)c1ccc(Cl)c([N+](=O)[O-])c1)c1ccccc1 ?
FUS yeast rescue: inactive; aSyn rescue: 5.5%; TDP43 rescue: 12.6µM*; Abeta yeast res: inactive

Results for CC(=O)c1cccc(NC(=O)c2csc(-n3nc(C)cc3C(F)(F)F)n2)c1 ?
FUS yeast rescue: inactive; aSyn rescue: -4.2%; TDP43 rescue: 12.6%; Abeta yeast res: inactive

What do the screens show for `CCCCCCCCCCCCCCCC[n+]1ccc(C(N)=O)cc1`?
FUS yeast rescue: 31.6µM*; aSyn rescue: -73.0%; TDP43 rescue: -36.0%; Abeta yeast res: inactive

What do the screens show for `COc1ccc(C(=O)Nc2cccc(-c3nnc(-c4ccco4)o3)c2)cc1`?
FUS yeast rescue: inactive; aSyn rescue: -17.6%; TDP43 rescue: 15.8µM*; Abeta yeast res: inactive

What do the screens show for `Cc1cc(C)c2c(CN3CCCCC3)cc(=O)oc2c1`?
FUS yeast rescue: inactive; aSyn rescue: -8.0%; TDP43 rescue: -11.0%; Abeta yeast res: inactive

What do the screens show for `CNc1c(N)c(=O)oc2ccccc12`?
FUS yeast rescue: inactive; aSyn rescue: -1.6%; TDP43 rescue: -24.0%; Abeta yeast res: inactive

What do the screens show for `Cc1ccc(NC(=O)CSc2nnc(-c3ccco3)c(-c3ccco3)n2)cc1`?
FUS yeast rescue: inconclusive; aSyn rescue: 8.1%; TDP43 rescue: -3.1%; Abeta yeast res: inactive

Results for CCCCc1nc2cc(C(=O)N3CCCC(OCCC)C3)ccc2o1 (configuration not stated) ?
FUS yeast rescue: inactive; aSyn rescue: 8.6%; TDP43 rescue: 14.1µM*; Abeta yeast res: inactive

What do the screens show for `Cc1nc(CNS(=O)(=O)c2cccc(F)c2)cs1`?
FUS yeast rescue: inactive; aSyn rescue: -3.0%; TDP43 rescue: -14.4%; Abeta yeast res: inactive

Results for CCOC(=O)C(O)(CC(=O)Nc1cc(F)ccc1C)C(F)(F)F (configuration not stated) ?
FUS yeast rescue: inactive; aSyn rescue: -12.6%; TDP43 rescue: -13.4%; Abeta yeast res: inactive

How did O=C(NC(=S)NNC(=O)c1ccco1)c1ccc(Br)cc1 do in these assays?
FUS yeast rescue: inactive; aSyn rescue: inconclusive; TDP43 rescue: 3.55µM*; Abeta yeast res: inactive
